In all, about 33,000 sequences were measured (“e-score”: median about -0.053, highest 2% from about 0.38 on). Only a selection was taken, and the highest values are over-represented in it overall.
Biological target: T1, SIX1 homeodomain (reference allele) (human, UniProt Q15475 108-198)
T1 sequence: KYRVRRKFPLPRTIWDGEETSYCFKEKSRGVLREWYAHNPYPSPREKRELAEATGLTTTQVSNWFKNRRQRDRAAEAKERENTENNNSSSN
Experiment: universal protein binding microarray; Universal all-10-mer PBM (8x60K, AMADID 030236), 300 nM GST-tagged protein, Alexa Fluor 488 anti-GST; buffer, salt, pH and temperature not stated (as in Berger); high values mean tight binding
Settings: protein: ivt; tags: N-terminal GST; dsDNA, one strand shown
Procedure, shortened: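 GST-tagged homeodomains were made by in vitro transcription/translation and quantified by anti-GST western blot against a recombinant GST standard curve. They were applied in duplicate at 300 nM final concentration to universal 'all 10-mer' protein binding microarrays (8×60K format). Binding was quantified as 8-mer E-scores with the Universal PBM Analysis Suite.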

Sequence | binding signal
ATACCGGA | 0.381 ± 0.0112 E-score
GATCCAGC | 0.265 ± 0.0768 E-score
TATCGCGA | 0.395 ± 0.0175 E-score
ATATCGTG | 0.376 ± 0.0365 E-score
CGATACCG | 0.45 ± 0.0109 E-score
ACCCGTAG | 0.156 ± 0.0429 E-score
GGTATAAA | 0.286 ± 0.0691 E-score
ATACACCA | 0.389 ± 0.0166 E-score
ATACCCTC | 0.441 ± 0.0106 E-score
AATACCTA | 0.289 ± 0.0733 E-score
ATTGTATC | 0.367 ± 0.0214 E-score
ACTATCCC | 0.294 ± 0.0143 E-score
AGATAGGA | 0.175 ± 0.0479 E-score
CGATAATA | 0.328 ± 0.0401 E-score
TACACCGA | 0.361 ± 0.0113 E-score
GGAGGATA | 0.387 ± 0.0115 E-score
TACCTCTA | 0.204 ± 0.0372 E-score
TACAGGTA | 0.244 ± 0.0285 E-score
ATCACACA | 0.266 ± 0.0227 E-score
TCAGATCA | 0.243 ± 0.0928 E-score
ACAGATAT | 0.356 ± 0.0703 E-score
CGGATAGC | 0.382 ± 0.00849 E-score
ACACCTGA | 0.281 ± 0.0355 E-score
CCCATCCC | 0.154 ± 0.0727 E-score
ACCGGGAT | 0.313 ± 0.0258 E-score

Sequence | binding signal
AGATCAAC | 0.264 ± 0.0411 E-score
CCGGATCA | 0.454 ± 0.013 E-score
GATCATAC | 0.3778 ± 0.00307 E-score
CATATAGC | 0.162 ± 0.0222 E-score
AATATCTG | 0.188 ± 0.0693 E-score
CGTATCTA | 0.349 ± 0.0276 E-score
GTGATCAC | 0.306 ± 0.0127 E-score
TATCACCA | 0.42 ± 0.031 E-score
AGATAGCC | 0.247 ± 0.0195 E-score
GATCCGAC | 0.389 ± 0.0403 E-score
CCGATCCG | 0.428 ± 0.0349 E-score
AGCGATAG | 0.209 ± 0.0329 E-score
AATACCAT | 0.296 ± 0.0291 E-score
AGCGGATG | 0.154 ± 0.049 E-score
AGTATCAC | 0.464 ± 0.0196 E-score
GATAACCA | 0.213 ± 0.00941 E-score
CTGAGATA | 0.248 ± 0.0841 E-score
AAACGATC | 0.216 ± 0.065 E-score
CTGAGACC | 0.261 ± 0.00696 E-score
CAGCGATA | 0.359 ± 0.0421 E-score
GAATACCC | 0.368 ± 0.0333 E-score
ACCTGATC | 0.31 ± 0.0291 E-score
ACCCTTCT | 0.224 ± 0.046 E-score
CCTCTAGA | 0.158 ± 0.0403 E-score
TACTCGAA | 0.152 ± 0.00667 E-score

Sequence | binding signal
ATCAGGGC | 0.178 ± 0.0395 E-score
ATACCAAC | 0.367 ± 0.0126 E-score
ATATGTCA | 0.166 ± 0.0885 E-score
AGATACCT | 0.42 ± 0.0259 E-score
ATAGATAC | 0.393 ± 0.0221 E-score
ATCCAACC | 0.173 ± 0.00282 E-score
AGATACAT | 0.329 ± 0.00303 E-score
ACTGATAG | 0.315 ± 0.0253 E-score
CTATCCGA | 0.33 ± 0.00993 E-score
CGGATCCG | 0.417 ± 0.0204 E-score
ATGTATAA | 0.154 ± 0.0486 E-score
CATGACAC | 0.35 ± 0.0169 E-score
ATATGCGA | 0.276 ± 0.0349 E-score
CATATATC | 0.341 ± 0.0628 E-score
CATCTATA | 0.251 ± 0.034 E-score
GGAGTATA | 0.319 ± 0.0316 E-score
ACTATCAG | 0.217 ± 0.0215 E-score
ACTATCAC | 0.279 ± 0.062 E-score
ACACCACG | 0.263 ± 0.0526 E-score
TATACGCA | 0.304 ± 0.0184 E-score
CATACCAG | 0.171 ± 0.0153 E-score
AAAAGGAT | 0.163 ± 0.102 E-score
GAGGACAC | 0.222 ± 0.0132 E-score
GAGATACA | 0.332 ± 0.0042 E-score
CATATACG | 0.24 ± 0.0369 E-score

Sequence | binding signal
GGTATTAA | 0.366 ± 0.0749 E-score
AGACCCGA | 0.196 ± 0.0537 E-score
GTATGAAC | 0.208 ± 0.0436 E-score
AATCCGGT | 0.252 ± 0.0106 E-score
GGATCGCA | 0.366 ± 0.0387 E-score
AGCGATCA | 0.206 ± 0.0525 E-score
AGATATTC | 0.219 ± 0.06 E-score
ATAGGCGG | 0.1969 ± 0.00138 E-score
ATCTGTCC | 0.29 ± 0.0606 E-score
ATGAATAC | 0.2845 ± 0.00167 E-score
GGATTGGA | 0.171 ± 0.00314 E-score
AATGAGAT | 0.278 ± 0.0395 E-score
ACGGTGTC | 0.437 ± 0.0187 E-score
GACTGATC | 0.272 ± 0.0144 E-score
ATACGTCG | 0.284 ± 0.0738 E-score
ATATACAA | 0.27 ± 0.0205 E-score
CGTATGAA | 0.15 ± 0.0134 E-score
CTATCGTA | 0.266 ± 0.0154 E-score
ACGCGATC | 0.275 ± 0.00505 E-score
GGGATGAA | 0.191 ± 0.0459 E-score
AGTATTGA | 0.193 ± 0.0395 E-score
ACACGACT | 0.162 ± 0.0387 E-score
AGATGTAT | 0.338 ± 0.00993 E-score
CCGGTATA | 0.343 ± 0.0129 E-score
GTATCTCA | 0.392 ± 0.0267 E-score

Sequence | binding signal
ATTTAATA | 0.164 ± 0.0598 E-score
GATACTAA | 0.362 ± 0.0288 E-score
AGATCCGC | 0.333 ± 0.0252 E-score
GTAGACAC | 0.182 ± 0.0638 E-score
AGAGGATA | 0.326 ± 0.0175 E-score
CTATCCCA | 0.257 ± 0.013 E-score
ATTATGTG | 0.171 ± 0.0412 E-score
TCCGCCGA | 0.252 ± 0.00841 E-score
CGATCCAG | 0.212 ± 0.123 E-score
AGACGGCA | 0.197 ± 0.0126 E-score
ACTAGGAT | 0.187 ± 0.0427 E-score
GATCGTGA | 0.229 ± 0.0511 E-score
GGGGTGTA | 0.387 ± 0.00837 E-score
GATATGCA | 0.4032 ± 0.00302 E-score
GATCAATC | 0.366 ± 0.0109 E-score
GATATGCC | 0.427 ± 0.0454 E-score
GCGTATAC | 0.295 ± 0.011 E-score
ACATATCA | 0.446 ± 0.0429 E-score
ATCGGGGG | 0.223 ± 0.00524 E-score
AAGTATCG | 0.369 ± 0.0877 E-score
GGATTGTA | 0.162 ± 0.0146 E-score
ATATGGTC | 0.277 ± 0.0141 E-score
GTATCAAA | 0.452 ± 0.0436 E-score
ATATGACA | 0.2181 ± 0.00196 E-score
ACAACACC | 0.23 ± 0.0178 E-score

Sequence | binding signal
ATGTCTCA | 0.2 ± 0.0211 E-score
CATATGAC | 0.166 ± 0.0391 E-score
CATACCTA | 0.174 ± 0.0329 E-score
ATCAGGAG | 0.188 ± 0.0305 E-score
TATTGAGA | 0.237 ± 0.0198 E-score
CCGGCGGA | 0.24 ± 0.0642 E-score
CTATCCGC | 0.3601 ± 0.000778 E-score
ATCAGATG | 0.319 ± 0.0136 E-score
AGACACCG | 0.323 ± 0.0488 E-score
CGATCCTA | 0.299 ± 0.00788 E-score
ACTATATA | 0.247 ± 0.0141 E-score
CTATCTAC | 0.24 ± 0.0207 E-score
ATCCAACA | 0.293 ± 0.0336 E-score
AGGCCGAT | 0.153 ± 0.00796 E-score
CCTCCGGA | 0.203 ± 0.0104 E-score
ATGATACA | 0.449 ± 0.0144 E-score
ATACGAAA | 0.226 ± 0.0116 E-score
CGATGGAG | 0.167 ± 0.00841 E-score
AGATATGA | 0.291 ± 0.0439 E-score
CCGATCCA | 0.29 ± 0.0686 E-score
CGATATCA | 0.444 ± 0.0437 E-score
AACATATC | 0.378 ± 0.0821 E-score
CTATCCCC | 0.321 ± 0.0256 E-score
TATCTTCA | 0.251 ± 0.0591 E-score
AACACCGC | 0.293 ± 0.041 E-score

Sequence | binding signal
ATGATCTG | 0.355 ± 0.0221 E-score
GGGTATCA | 0.4971 ± 0.0012 E-score
CTCGTGTA | 0.158 ± 0.00844 E-score
CTATCAGC | 0.202 ± 0.00952 E-score
AGACCTAT | 0.17 ± 0.0148 E-score
CTGAGCCC | 0.161 ± 0.049 E-score
GAGCCGGA | 0.166 ± 0.0429 E-score
CTAATCTC | 0.175 ± 0.0194 E-score
GCATATCC | 0.391 ± 0.00731 E-score
ATCGTTGG | 0.205 ± 0.01 E-score
CTATCATC | 0.34 ± 0.0172 E-score
ATGGATAC | 0.447 ± 0.0217 E-score
GGTAATAC | 0.297 ± 0.025 E-score
CGATCCCG | 0.332 ± 0.04 E-score
ATAGGATG | 0.211 ± 0.00535 E-score
CACCGGTG | 0.196 ± 0.0172 E-score
ATCATTGA | 0.2801 ± 0.000297 E-score
GTGATATA | 0.419 ± 0.016 E-score
ATCGTCTC | 0.304 ± 0.0389 E-score
CGTGATAC | 0.4798 ± 0.000721 E-score
AGTGTATA | 0.291 ± 0.0334 E-score
ATACGTCA | 0.196 ± 0.0392 E-score

Source: PMC10668032, “Altered binding affinity of SIX1-Q177R correlates with enhanced WNT5A and WNT pathway effector expression in Wilms tumor”
